Shown are actives, neighbours in structure and some others; about 1.8% of the full set was active somewhere.
RGS4 inhibitor: inhibitors of human regulator of G protein signaling 4; Potency, µM (top dose mostly 114 µM), for inactives: top-dose activity change, negative = inhibition, hits mostly inhibitors; 0.039% of 390,000 active; AID 504845; Transcreener GDP fluorescence polarization, RGS4-accelerated GTP hydrolysis; P49798; note: % is set by controls: 0 for no effect and ±100 for the full control effect; nearly all actives have a fitted effect of over 75% in size
Target sequence (P49798 whole entry, looked up): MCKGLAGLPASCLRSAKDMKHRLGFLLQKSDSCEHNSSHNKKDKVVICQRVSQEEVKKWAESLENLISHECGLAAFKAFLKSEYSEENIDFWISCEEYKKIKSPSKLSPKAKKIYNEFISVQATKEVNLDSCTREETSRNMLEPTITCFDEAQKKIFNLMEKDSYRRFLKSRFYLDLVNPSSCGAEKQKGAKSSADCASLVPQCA
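MLSMR compounds (23 nl, pin-transferred) preincubated 10 min at room temperature with a 500nM (2x) first reagent, then RGS4 at 900nM (2x) plus Transcreener GDP mix added; fluorescence polarization (620/688 nm) read before and after 90 min at 30 °C.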
PTHR1 ag: activates the human parathyroid hormone receptor PTHR1; Q03431; HEK293 GP2 PTHR1 cells, GloSensor cAMP luminescence, 1 h; Potency, µM (series often up to 115 µM), inactives show top-dose activation, hits mostly activators; 0.075% of 410,000 active; AID 743266; note: nearly all actives have a fitted effect of over 55% in size
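HEK-293-derived GP2 cells expressing PTHR1 and a GloSensor cAMP reporter, 3,000/well, plated overnight, given luciferin plus IBMX (each 0.5 mM as added) for 1 h at 37 °C, then compound for 1 h at 37 °C. Luminescence was read after 15 min at room temperature.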
GLP-1R agonist: activates the human GLP-1 receptor; HEK293 GLP-1R CRE-luciferase, luminescence, 4-6 h; cells express a hypersensitive GLP-1R form; Potency, µM (doses to about 45.6 µM), without a hit: at the highest dose activation, most hits filed as activators; 0.007% of 380,000 active; P43220; AID 624172; note: % of control where 0% means no effect
Target sequence (P43220 whole entry, looked up): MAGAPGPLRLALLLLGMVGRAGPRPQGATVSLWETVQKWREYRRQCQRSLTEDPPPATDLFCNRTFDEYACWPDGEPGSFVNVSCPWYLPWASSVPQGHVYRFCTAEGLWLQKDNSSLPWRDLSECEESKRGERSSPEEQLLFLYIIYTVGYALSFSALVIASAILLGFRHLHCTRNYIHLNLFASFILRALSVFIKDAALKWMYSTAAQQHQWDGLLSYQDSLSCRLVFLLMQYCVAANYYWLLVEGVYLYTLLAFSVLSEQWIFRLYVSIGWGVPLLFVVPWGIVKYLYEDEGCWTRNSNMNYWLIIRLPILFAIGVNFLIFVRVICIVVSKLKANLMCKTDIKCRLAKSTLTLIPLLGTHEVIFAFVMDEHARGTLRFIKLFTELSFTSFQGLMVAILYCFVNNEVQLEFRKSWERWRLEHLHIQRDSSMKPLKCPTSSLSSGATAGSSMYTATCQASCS
GLP1R cytotox: cytotoxicity in counter-screen for GLP-1R inverse agonists; 0.13% of 410,000 active; AID 624418; HEK293 cAMP-luciferase reporter cells, luminescence, 24 h; Potency, µM (doses to about 38.3 µM), for inactives: at the highest dose activity change, negative = inhibition, hits mostly inhibitors;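 note: loss of luciferase light is scored as toxicity; % is set by controls: 0 for no effect and ±100 for the full control effect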
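Cells in DMEM/10% Nu serum/1% pen-strep, 1536-well format. Pre-incubated 12 h, dosed with 23 nL compound, incubated a further 24 h. Luciferase detection, 12 min at room temp, luminescence.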
GLP-1R inv ag: inverse agonists of human GLP-1 receptor | P43220 | HEK293 GLP-1R CRE-luciferase, luminescence, 24 h; GLP-1R form is constitutively active | Potency, µM (series often up to 38.3 µM), inactives show at the top dose activity change, negative = inhibition, hits mostly inhibitors | 1.6% of 410,000 active | AID 624417; note: % is set by controls: 0 for no effect and ±100 for the full control effect; nearly all actives have a fitted effect of over 55% in size
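HEK293 cells stably co-expressing constitutively active GLP-1R and a cAMP-responsive luciferase reporter were seeded in DMEM with 10% Nu serum, given compounds after 12 h, and incubated 24 h at 37 deg C. Luminescence was then read.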
KAT2A inh: blocks human GCN5L2 histone acetyltransferase. Q92830. GCN5L2 HAT assay, ThioGlo1 CoA-SH fluorescence. Potency, µM (series often up to 58.9 µM), for inactives: top-dose activity change, negative = inhibition, usual class: inhibitors. 0.21% of 390,000 active; note: % is set by controls: 0 for no effect and ±100 for the full control effect
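GCN5L2 (20nM final) in 50mM HEPES, 0.1mM EDTA pH 7.5, 0.01% Tween-20 was preincubated 15 min at room temperature with compound, then given ThioGlo1 (50uM), H3(1-25) peptide (75uM) and acetyl-CoA (70uM); CoA-thiol fluorescence (Ex340/Em540) was read at 0 and 20 min.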
* hit, by the source's call; i = inactive; u = inconclusive; x = no result given; [ ] = dose if it differs, or a comment. Calls come from the whole dose curve; as a rule, active = well fitted curve in the direction sought with a large enough effect; inconclusive = small, poorly fitted or top-dose-only effect, or another doubt; inactive = no such curve, though single readings can be large; an effect the other way counts as inactive or inconclusive. Potency is the fitted concentration of half-maximal effect.

SMILES	RGS4 inhibitor	PTHR1 ag	GLP-1R agonist	GLP1R cytotox	GLP-1R inv ag	KAT2A inh
Cc1ccc(S(=O)(=O)N(C)C)cc1NC(=S)NC(=O)C12CC3CC(CC(C3)C1)C2	12.2%	-18.2%	-1.1%	-0.4%	u	-6.2%
Cc1cc(C)c(CN2CCN(C(=O)Cn3cnc4c(OCc5ccccc5)ncnc43)CC2)c(C)c1	14.6%	-42.4%	0.4%	-11.4%	6.31µM*	-9.1%
CCN1C(=O)[C@H]2[C@@H](c3ccc(C(F)(F)F)cc3)N[C@]3(CCCN(Cc4ccc(C)cc4)C3=O)[C@H]2C1=O	x	-1.8%	-5.4%	2.1%	u	x
Cc1cccc(N2C(=O)CC(Sc3nc(C)c4c(n3)CCCC4)C2=O)c1 (stereo not given)	24.8%	-18.3%[57.5 µM]	21.9%	5.01µM*	-22.4%	-8.9%
C/C(CC(=O)Nc1ccc(C)c(Cl)c1)=N\NC(=O)c1ccncc1	-51.4%	-18.7%	5.7%	11.2%	10µM*	-14.6%
CC(NCCCOc1cccc2ccccc12)c1ccccc1 (stereo not given)	3.3%	-9.3%	-1.2%	u	8.91µM*	u
COCCN(Cc1ccccc1)C(=O)c1cccc(S(=O)(=O)N2CCN(Cc3ccccc3)CC2)c1	x	-44.6%	4.3%	2.3%	14.1µM*	x
COCCn1c(SCC(=O)Nc2cc(C)on2)nc2c(c1=O)SC(C)C2 (stereo not given)	-0.2%	-0.5%	11.0%	1.2%	34.4%	28.7%
COC(=O)C1=C[C@@H](C(=O)OC)[C@@H]2C3=C(C(=O)[C@@]2(C)NC(=O)c2ccccc2)[C@H](C)[C@@H]2C(=O)N(c4ccccc4)C(=O)[C@@H]2[C@@H]3C1	23.4%	x	x	x	x	x
O=C1/C(=C/c2cccs2)N=C(c2cccs2)N1Nc1ccccc1	26.6%	i	5.2%	-10.2%	10µM*	0.1%
COc1ccc2c(c1)/C(=C\c1cccc(/C=C3/C(=O)Nc4ccc(OC)cc43)n1)C(=O)N2	u	-38.1%	-1.0%	2.24µM*	u	x
COc1cc(CNn2cnnc2)ccc1OCC(=O)NC1CCCCC1	-17.9%	i	9.4%	2.0%	22.4%	-5.7%
Fc1ccc(-c2csc3ncnc(N4CCN(c5ccccc5)CC4)c23)cc1	-8.2%	-10.2%	12.5%	1.6%	12.6µM*	-18.5%
O=C(CNc1ccc(C(F)(F)F)cc1)Nc1cccc(S(=O)(=O)N2CCCCC2)c1	x	-52.8%	-3.3%	-20.3%	3.98µM*	x
CCCN(C(=O)COC(=O)c1[nH]c(C)c(C(=O)OC)c1C)c1c(N)n(Cc2ccccc2)c(=O)[nH]c1=O	-8.9%	i	7.8%	27.2%	53.3%	-7.7%
Cc1cc(C)c(S(=O)(=O)Nc2ccc(-c3ccc(N4CCCCCC4)nn3)cc2)c(C)c1	-1.1%	-7.6%	x	-18.5%	u	-14.0%
CCNc1ncc2nc(C)c(=O)n(Cc3cccc(OC)c3)c2n1	x	x	x	x	x	-1.0%
COc1ccc(CNC(=O)C2CCN(S(=O)(=O)c3ccc4c(ccn4C)c3)CC2)cc1	10.2%	-4.9%	1.0%	0.4%	2.7%	1.0%
CCC(C)(c1nnnn1-c1c(C)cccc1C)N(N=O)c1ccccc1Cl (stereo not given)	0.8%	-22.4%	-3.1%	-5.7%	7.94µM*	-6.6%
COc1ccc(N2CCN(C(=O)c3oc4ccccc4c3NC(=O)Cc3cccc(OC)c3)CC2)cc1	-25.4%	-25.1%	3.0%	-13.0%	8.91µM*	-3.8%
Cc1ccc(S(=O)(=O)/C(=C/Cl)NC(=O)c2ccccc2)cc1	24.4%	-31.3%	-7.6%	6.31µM*	10µM*	-1.7%
Cc1cc(/C=C2/C(=N)N3C(=NC2=O)SN=C3S(C)(=O)=O)c(C)n1-c1ccc(F)cc1	-37.9%	-38.5%	-1.1%	-7.1%	2.6%	-21.7%
O=C(NCc1ccccc1)[C@]1(C(F)(F)F)C[C@H](CCC2CCCCC2)CCCO1	-12.8%	x	x	x	x	x
CC(=O)N1N=C2c3ccccc3CCC2C1c1ccc(F)cc1 (stereo not given)	9.0%	i	14.8%	10.0%	u	-5.4%
CCCOc1cccc(C(=O)Nc2ccc(-c3cc4ccccc4oc3=O)c(C)c2)c1	-5.2%	-19.4%	x	13.2%	3.98µM*	-6.0%
SMILES	RGS4 inhibitor	PTHR1 ag	GLP-1R agonist	GLP1R cytotox	GLP-1R inv ag	KAT2A inh
CCOC(=O)c1ccc(NC(=O)c2c(NC(C)=O)sc3c2CCC(C)C3)cc1 (stereo not given)	-5.5%	i	x	6.7%	6.2%	-4.4%
Cc1ccc(NS(=O)(=O)c2ccc(NC(=O)CN(c3cc([N+](=O)[O-])ccc3C)S(C)(=O)=O)cc2)c(C)c1	-12.8%	i	-7.8%	u	2.24µM*	-10.2%
Cc1cccc(Nc2nc(Nc3cccc(C)c3)nc(N3CCOCC3)n2)c1	-37.6%	-0.8%	x	1.3%	4.47µM*	-7.8%
CC(C)C(OC(=O)c1nsc(Cl)c1Cl)C(=O)NCC1CCCO1 (stereo not given)	-11.5%	50.1µM*	-4.2%	-13.5%	4.3%	-2.1%
CC(C)(CN1CCCC1)NS(=O)(=O)c1ccc(Cl)cc1	10.7%	-7.1%	7.3%	9.0%	7.2%	-0.5%
CCC1=NN(C(=O)c2cccc([N+](=O)[O-])c2)C(O)(c2ccc(C)cc2)C1 (stereo not given)	-8.4%	-17.5%	1.0%	13.5%	u	-14.6%
Clc1ccc2c(c1)C(N1CCNCC1)Cc1ccccc1S2 (stereo not given)	7.9%	-4.2%[57.5 µM]	-16.2%	-9.9%	8.91µM*	2.6%
COc1cccc2cc(C(=O)NC3CC4CCC3C4)oc12 (stereo not given)	2.3%	-33.0%	3.0%	-7.6%	10µM*	-10.0%
CCCN(C(=O)c1cc2c(s1)-c1ccccc1SC2)c1ccccc1F	-2.7%	-7.9%	x	-0.3%	11.2µM*	-10.0%
O=C(NCc1nc(-c2ccc(C(F)(F)F)cc2)no1)Nc1cc(Cl)cc(Cl)c1	16.7%	-37.3%	-1.6%	u	u	-1.8%
FC(F)(F)c1cc(-c2cccs2)nc2nc(N3CCOCC3)sc12	7.4%	i	-1.4%	8.2%	6.1%	-4.9%
CC(C)CCCCCCNC(=S)Nc1ccc(S(=O)(=O)N2CCOCC2)cc1	-24.7%	-41.7%	-8.7%	u	3.55µM*	-10.6%
CC(C)C(=O)N1CCC1(C)C(=O)NCc1ccc(C(C)(C)C)cc1 (stereo not given)	x	i	14.0%	5.5%	-8.1%	x
CCOCCCNCc1ccc(OCc2ccccc2C)c(OC)c1	-19.5%	u	-1.9%	u	u	-16.0%
CC1=CC2=NC(=O)/C(=C\c3ccc(-c4cccc(Cl)c4)o3)C(=N)N2O1	u	-10.6%	-2.2%	79.5%	1.8%	-18.3%
Cc1ccc([N+](=O)[O-])cc1N(CC(=O)NC1CCCC1)S(C)(=O)=O	-5.7%	i	3.2%	3.4%	-5.9%	0.5%
O=C(Nc1ccc(Cl)cc1)NC1CCCCC1Cc1ccco1 (stereo not given)	-6.0%[11.4 µM]	-17.6%[57.5 µM]	-13.1%	-29.8%	10µM*	-10.4%
CCN1C(=O)[C@H]2[C@@H](c3ccc(C(F)(F)F)cc3)N[C@]3(CCCN(Cc4ccc(Cl)cc4)C3=O)[C@H]2C1=O	x	-19.6%	-5.1%	4.6%	10µM*	x

Source: PubChem
